# KLF5 inhibitor = KLF5 expression inhibitors, primary screen, DLD-1 cells, luminescence; DLD-1 KLF5 promoter-luciferase reporter; inhibition, % at 5 µM; 290,000 tested, 0.23% active;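 active = inhibition above a per-plate limit of that plate's mean compound inhibition plus 3 SD, cut at about 60% in these data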;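 also: 0% = DMSO wells and 100% = LY294002 at 200 µM; higher means less KLF5 promoter-driven luciferase light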
# aSyn UTR inh = MLPCN primary screen, SNCA 5' untranslated region. inhibition, % (tested at 7.5 µM). 300,000 tested, 0.82% active. alpha-synuclein 5'UTR reporter, inhibitor activity; in the data active = inhibition above about 60%;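 also: H4 neuroglioblastoma cells stably carrying SNCA 5'UTR luciferase fusion; 0% = DMSO wells and 100% = positive control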
# Jurkat NFkB inh = inhibitors of induced NF-kB luciferase reporter, primary screen, TCR NF-kB activation inhibitor project, cell-based, luminescence, uHTS | Jurkat, PMA/ionomycin-induced NF-kB luciferase reporter | inhibition, % at 4 µM | 330,000 tested, 0.53% active; in the data active = inhibition above about 50%
# TMEM16A inh = TMEM16A chloride channel inhibitors, primary screen, cell-based, HTS. normalized B-score (activity score, 25-100; higher = stronger inhibition) at 10 µM. AID 588511, 2011. 310,000 tested, 1.2% active. HEK293 TMEM16A/YFP iodide influx fluorescence, ionomycin. Anoctamin-1 (Mus musculus), Q8BHY3;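 active = ratio plate-corrected score three or more library SD toward inhibition, starting fluorescence score within five deviations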;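 also: score derived from kinetic fluorescence span divided by baseline fluorescence per well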
# ANO1 activ = TMEM16A chloride channel activators or potentiators, primary screen, cell-based, HTS; B-score at 10 µM; Anoctamin-1 (Mus musculus), Q8BHY3; HEK293 TMEM16A/YFP-H148Q/I152L, iodide quench fluorescence; stronger effect = lower value; 340,000 tested, 0.3% active; AID 623877, 2012;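 active = fluorescence-ratio B-score plate-corrected deviation score at least 3 library SD below zero, with starting fluorescence score within 5 deviations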;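 also: channel opened by trigger with iodide after compound preincubation; score built on the fluorescence ratio of max minus min over baseline; more negative score means more quench and so TMEM16A activation or potentiation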
# 697 NFkB inh = inhibitors of PMA/ionomycin-induced NF-kB reporter, 697 cells, primary screen, B-cell NF-kB inhibitor project, cell-based, luminescence, uHTS | 697 B-cell NF-kB luciferase reporter, 16 h | 330,000 tested, 0.33% active | inhibition, % at 4 µM; in the data active = inhibition above about 35%
# TMEM16A reconf = TMEM16A chloride channel inhibitors, confirmation, cell-based, re-confirmation; shares compounds with TMEM16A inh; HEK293 TMEM16A/YFP-H148Q, iodide quench fluorescence; ionomycin added to raise cell calcium; inhibition, % at 10 µM; 2,300 tested, 39% active;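 active = mean duplicate percent inhibition, scaled so buffer wells are 0 and the reference blocker 100, over three buffer SD above buffer mean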
# TMEM16A Ca cntr = calcium mobilization in TMEM16A/YFP HEK293 cells, confirmation, counter-screen for TMEM16A inhibitor project; shares compounds with TMEM16A inh; calcium response (% of ionomycin), % at 10 µM; Fluo4 calcium mobilization; 2,300 tested, 2% active; AID 652231, 2013;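 active = duplicate-averaged calcium signal over 20% of the ionomycin maximum, relative to buffer baseline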;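 also: each well's signal is peak minus trough fluorescence divided by its pre-addition baseline; 0% = buffer wells and 100% = ionomycin wells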
# YFP-HEK293 quench = iodide YFP quench changes in parental YFP-HEK293, counter-screen for TMEM16A inhibitor project, cell-based; AID 652233, 2013; shares compounds with TMEM16A inh; ionomycin; YFP ratio F(max-min)/F0 at 10 µM; 2,300 tested, under 10 active;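 active = yellow fluorescent protein signal ratio exceeding the buffer control mean by over 5 SD of those controls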;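 also: ratio is mean of duplicate wells from kinetic YFP trace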
# ClC-1 inh = ClC-1 chloride channel inhibition, selectivity assay for TMEM16A inhibitor project, cell-based, voltage-dependent ClC-1 | CHO ClC-1-YFP, iodide influx fluorescence quench; iodide control reads 0, buffer control 100 | shares compounds with TMEM16A inh | ratio percent, % at 10 µM | AID 652236, 2013 | 2,300 tested, under 10 active;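 active = duplicate-mean ratio percent above the mean of iodide-only control wells, which defines zero, plus 5 of their SD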;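 also: higher percent means stronger block of ClC-1 iodide influx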
# * = called active by the depositor; i = inactive; x = not tested or not shown. Most compounds without a hit are left out; they make up all but 2.5% or so of the library.
SMILES,KLF5 inhibitor,aSyn UTR inh,Jurkat NFkB inh,TMEM16A inh,ANO1 activ,697 NFkB inh,TMEM16A reconf,TMEM16A Ca cntr,YFP-HEK293 quench,ClC-1 inh
CCN1CCN(c2ccc(S(=O)(=O)N3CCOCC3)cc2N)CC1,x,x,3,x,i,7,x,x,x,x
C=CCOc1ccc(C2C(C(=O)c3ccco3)=C(O)C(=O)N2CCCN(CC)CC)cc1 (configuration not stated),1,-46,-1,25*,i,10,i,i,-0.97,-20
CCCN(CCC)S(=O)(=O)c1ccc(C(=O)N2CCCc3ccccc32)cc1,22,-12,-6,100*,i,-2,i,i,-1,-12
O=C(CCNS(=O)(=O)c1ccc(OC(F)(F)F)cc1)N1CCN(C/C=C/c2ccccc2)CC1,-25,18,4,25*,i,0,i,i,-1.1,-4
O=[N+]([O-])c1ccc(-c2nnc(S)n2-c2ccccc2)cc1,-13,-95,x,i,x,x,x,x,x,x
CCc1ccc(C(=O)OCC(=O)c2c(N)n(CC(C)C)c(=O)n(C)c2=O)cc1,-9,17,20,25*,i,-60,i,i,-0.88,-10
Clc1ccc(OCCSCc2nc3ccccc3[nH]2)cc1,-23,-1,6,100*,i,8,20%*,i,-1.2,-4
CCN(CC)S(=O)(=O)c1ccc(NC(=O)c2ccc(N(C)S(C)(=O)=O)cc2)cc1,-10,-14,47,100*,i,4,20%*,i,-1,-13
O=C(NCC(=O)N1CCN(c2ncccn2)CC1)c1ccccc1OC(F)F,x,x,3,x,i,8,x,x,x,x
Cc1ccccc1NC(=O)CCCSc1nc2ccccc2s1,-37,-18,23,100*,i,6,i,i,-0.85,-12
N=c1c(C(=O)NCc2ccccc2)cc2c(=O)n3ccccc3nc2n1CCCN1CCOCC1,x,x,35,i,i,-14,x,x,x,x
COc1cc2c(cc1NC(=O)c1cc(-c3ccncc3)nc3ccc(C)cc13)oc1ccccc12,-8,-26,14,25*,i,16,i,i,-1.2,-6
CCCC1CC(C(=O)Nc2ccccc2)C(=O)O1 (configuration not stated),x,-20,-5,i,i,23,x,x,x,x
COc1ccc(/C=N/Nc2nnc(Cc3ccccc3)c(=O)[nH]2)cc1,-11,-6,3,i,i,-7,i,i,-0.36,-4
Nc1nnc(SCC(=O)Nc2cccc3ccccc23)s1,4,7,4,i,i,8,x,x,x,x
COc1ccc(-c2nc3cc(NC(=O)Cc4ccc(OC)c(OC)c4)ccc3o2)cc1,-34,-69,13,100*,i,-18,i,i,-0.95,-8
Cc1cccc(OCC(=O)Nc2nc3ccc([N+](=O)[O-])cc3s2)c1,-22,-28,-4,25*,i,-8,i,i,-0.96,2
O=C(CCNS(=O)(=O)c1ccc(Br)cc1)NC1CCC(O)CC1 (configuration not stated),x,x,1,x,i,15,x,x,x,x
COc1ccc(CCn2c(=S)[nH]c3cc(C(=O)NCc4ccco4)ccc3c2=O)cc1OC,-29,13,1,25*,i,-25,i,i,-0.91,-24
CC(OC(=O)CCCN=C1NS(=O)(=O)c2ccccc21)C(=O)Nc1ccccc1F (configuration not stated),x,-2,-14,i,i,25,x,x,x,x
COc1cccc(C(=O)NC2CCN(C(=O)N3CCCCC3)CC2)c1,-3,3,1,25*,i,-9,i,i,-1,-16
CC1(C)CC2(CC(C)(C(=O)CSc3nc4ccccc4s3)OC2=O)C(=O)O1 (configuration not stated),-5,10,10,i,i,18,x,x,x,x
Cc1cccc2sc(NC(=O)CN(C)S(=O)(=O)c3ccc(Br)s3)nc12,15,19,6,100*,i,9,i,i,-1,-6
CCN1CCN(C(=O)c2ccc3nc(-c4ccccc4)c(-c4ccccc4)nc3c2)CC1,-29,14,-6,i,i,-13,x,x,x,x
Cc1ccc(C(=O)c2cc([N+](=O)[O-])ccc2N2CC(C)OC(C)C2)cc1 (configuration not stated),-6,-39,46,i,i,-52,x,x,x,x
SMILES,KLF5 inhibitor,aSyn UTR inh,Jurkat NFkB inh,TMEM16A inh,ANO1 activ,697 NFkB inh,TMEM16A reconf,TMEM16A Ca cntr,YFP-HEK293 quench,ClC-1 inh
COc1ccc(NC(=O)c2cccc(S(=O)(=O)N3CCc4ccccc43)c2)cn1,-11,9,19,25*,i,-25,i,i,-1.1,-16
CCOc1ccc(N2CC(C(=O)NCc3ccc4c(c3)OCO4)CC2=O)cc1 (configuration not stated),-10,5,5,i,i,8,x,x,x,x
O=C(Nc1cccc(Cl)c1)N1CCN(Cc2ccccc2)CC1,-71,-159,-53,100*,i,-18,i,i,-1.1,-8
C=CC[n+]1c(-c2ccc(Cl)cc2Cl)csc1Nc1c(C)n(C)n(-c2ccccc2)c1=O,-10,14,16,i,i,2,x,x,x,x
COc1ccc(S(=O)(=O)N2CCCOC2CNC(=O)C(=O)NCc2ccncc2)cc1 (configuration not stated),18,-8,-1,i,i,7,x,x,x,x
O=C(CSC1=NCCS1)Nc1ccnc2ccccc12,4,-13,16,100*,i,-47,18%*,i,-1.1,-22
Cc1cc(CN(C)C(=O)CC2C(=O)NCCN2Cc2ccc(-c3ccccc3)cc2)on1 (configuration not stated),-6,10,-5,i,i,8,x,x,x,x
Cc1cccc(Oc2cnn(C(C)(C)C)c(=O)c2Cl)c1,5,-7,12,25*,i,14,i,i,-0.94,-16

# High-throughput results from PubChem BioAssay.
